In the library only some 11% were active in any assay of this set; here they are far more common.
HP1b chromo inh: HP1-beta chromodomain-methylated histone interaction inhibition | P83916 | AlphaScreen HP1-beta / biotin-H3K9me3 peptide binding | Potency, µM (top dose mostly 114 µM), hits mostly inhibitors | 0.56% of 390,000 active | AID 540317; note: nearly all actives have a fitted effect of over 70% in size
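AlphaScreen: HP1-beta (50 nM) preformed 30 min with biotin-H3(1-18)K9me3 peptide (50 nM) in PBS pH 7.4, 0.01% Tween-20. Compound added for 30 min at RT, then streptavidin donor/nickel chelate acceptor beads (10 ug/mL) for 30 min.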
BAZ2B inh: blocks human BAZ2B. Q9UIF8. AlphaScreen BAZ2B-H3K14Ac peptide displacement. Potency, µM (top dose mostly 114 µM), most hits filed as inhibitors. 4.4% of 360,000 active; note: nearly all actives have a fitted effect of over 60% in size
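Compounds, titrated to a top concentration of 110 uM, were incubated 30 min at room temperature with preformed BAZ2B/acetyl-K14 H3 peptide complex (50 nM each). Proximity signal was measured by AlphaScreen after 20 min with beads.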
G9a inh: inhibitors of human histone lysine methyltransferase G9a | AID 504332 | G9a H3K9 monomethylation, AlphaScreen, 2 h | Q96KQ7 | 8.8% of 350,000 active | Potency, µM (titrated, usually from 102 µM), actives largely listed as inhibitors; note: nearly all actives have a fitted effect of over 75% in size
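Signal arises when biotinylated H3K9 peptide, once monomethylated, bridges streptavidin donor and antibody-captured acceptor beads. Enzyme at 20 nM was preincubated 15 min with test compounds; peptide 500 nM and SAM 20 uM then reacted for 2 h.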
PI5P4Ka inh: blocks human PI5P4K alpha kinase activity; P48426; PI5P4Kalpha enzyme, ADP-Glo luminescence, 60 min; stronger effect = lower value; max response, %; 1.2% of 330,000 active; AID 652105; active = max response of -50% or lower; inconclusive = between -30% and -50%; inactive = -30% or higher; note: value at the top dose of about 77 µM
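Quantitative HTS of the MLSMR library against PI5P4Kalpha with substrate. ATP added last at 5 microM final; room temperature, 60 minutes. Remaining ATP depleted, ADP converted and read as luminescence.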
JMJD2A Tudor inh: JMJD2A Tudor domain (human) inhibition; O75164; AlphaScreen JMJD2A-Tudor / H3K4me3 peptide binding; Potency, µM (top dose mostly 114 µM), actives largely listed as inhibitors; 4.4% of 390,000 active; AID 504339; note: nearly all actives have a fitted effect of over 50% in size
L3MBTL1 inh: L3MBTL1 (human) inhibition. Q9Y468. AlphaScreen L3MBTL1–H3K9me1 peptide binding. Potency, µM (series often up to 57.1 µM), actives largely listed as inhibitors. 0.66% of 230,000 active; note: nearly all actives have a fitted effect of over 60% in size
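AlphaScreen assay: L3MBTL1 (50 nM final) was preincubated 30 min at room temperature with biotinylated H3(1-15)K9me1 peptide (75 nM final), then 30 min with library compounds; streptavidin donor and nickel chelate acceptor beads (10 ug/mL final) added, 30 min dark.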
A number is an active result; n = inactive; u = inconclusive; x = not tested or not shown; ! = not confirmed by another sample; [ ] = remark or other dose. Unless noted, calls come from the whole dose curve; as a rule, active = well fitted inhibition curve with a large enough effect; inconclusive = small, poorly fitted or top-dose-only effect; inactive = no such curve, though single readings can be large or run the other way.

SMILES	HP1b chromo inh	BAZ2B inh	G9a inh	PI5P4Ka inh	JMJD2A Tudor inh	L3MBTL1 inh
NC(=S)N=Nc1c(O)[nH]c2ccccc12	n	n	u	n	u	n
Cc1ccc(C(=O)NNC(=O)c2ccncc2)cc1C	n	n	n	n	n	n
COCC(=O)N/N=C/c1c(C)[nH]n(-c2ccccc2)c1=O	n	n	n	n	79µM	x
COc1ccc(NC(=S)NCCN2CCC(C)CC2)cc1Cl	n	n	11.2µM	n	n	n[2.29 µM]
CC1Cc2cc(/C(O)=C3/C(=O)C(=O)N(CCN4CCOCC4)C3c3ccc([N+](=O)[O-])cc3)ccc2O1 (stereo not given)	n	u	79µM	n	u	x
Cn1ccnc1/C(=N\NC(=O)c1ccccc1)c1cccc([N+](=O)[O-])c1	n	n	40µM	n	n	u
Cc1ccc(C)c(Cn2c(-c3cccs3)nc3ccccc32)c1	n	n	n	x	n	x
CCOc1ccc(NC2CCCCC2NS(=O)(=O)c2ccccc2)cc1 (stereo not given)	u	45µM	u	n	56µM	x
Cc1cccc(-n2c(O)c(C=Nc3cccc(O)c3)c3ccccc3c2=O)n1	n	n	n	n	n[11.4 µM]	n
COc1cc(OC)cc(C(=O)Nc2ccc3nc(N4CCC(C)CC4)cc(C)c3c2)c1	n	n	n	x	n	x
COc1cccc(C2=CC(c3ccccc3O)NC(C)(C)N2)c1 (stereo not given)	n	x	x	x	n	x
Cc1cccc(CS(=O)(=O)c2ncc(Cl)c(C(=O)Nc3nnc(C(C)C)s3)n2)c1	n	u	u	n	u	x
COc1ccc(OC)c(NC(=O)CCN2CC(C)OC(C)C2)c1 (stereo not given)	n	n	n	n	n	n
CCOc1ccc(-c2nc(C#N)c(N3CCOCC3)o2)cc1	n	u	u	n	u	n
Oc1ccc(N=Nc2cccc(Cl)c2)cc1C=Nc1ccc(N2CCOCC2)cc1	u	7.9µM	u	n	u	n
COc1ccc(C/C(C)=N/NC(=S)Nc2ccc(C)c(C)c2)cc1	n	n	28.2µM	n	31.6µM	n
Cc1cccc2cc3c(N)c(C(=O)Nc4ccc(N5CCOCC5)cc4)sc3nc12	n	n	u	x	n	n
CCCCCOc1ccc(N2C(=O)CC(N(O)c3ccccc3)C2=O)cc1 (stereo not given)	n	n	50µM	x	n	n
COc1cc(C)c(CN2CCC(Cc3ccccc3)CC2)cc1C	n	56.2µM	x	n	28.2µM	n
Cc1c(Cl)cccc1NC(=O)Cn1c(=O)n(Cc2ccco2)c(=O)c2oc3ccccc3c21	n	n	n	x	n	x
O=S(=O)(Nc1ccc2c(c1)nc1n2CCN(Cc2ccccc2)C1)c1ccc(Cl)cc1	n	x	10µM	n	n	n
O=C(Nc1ccccc1N1CCCC1)c1ccc(N2CCCC2=O)cc1	n	n	35.5µM	n	n	n
CCOC(=O)N1CCc2c(sc3c2c(=O)n(Cc2ccccc2)c(=O)n3CC(=O)Nc2ccc(C)c(C)c2)C1	n	n	n	x	n	x
COc1ccc(C2=NN(CN3C(=O)C(=O)c4ccccc43)C(c3ccc(OC)cc3)C2)cc1 (stereo not given)	n	u	45µM	n	u	n
C=CCN1C(c2ccc(OCC)cc2)=CS/C1=C(\C#N)c1nnc2n1CCCCC2	n	u	3.5µM	x	u	n
SMILES	HP1b chromo inh	BAZ2B inh	G9a inh	PI5P4Ka inh	JMJD2A Tudor inh	L3MBTL1 inh
CC1(C)CC(=O)C2=C(C1)N=C1c3ccccc3C(=O)C1C2c1ccc(Cl)cc1 (stereo not given)	u	13µM	10µM	n	u	u
Cc1cccc(-n2c(-c3ccc(Br)o3)n[nH]c2=S)c1	n	x	x	n	79µM	x
Cc1nnc2c3ccccc3nc(N3CCN(c4cccc(Cl)c4)CC3)n12	n	u	u	x	u	x
Cc1ccccc1S(=O)(=O)Cc1ccc(C(=O)NC2CC2)o1	n	n	n	n	50µM	x
CC(=O)Nc1ccc(S(=O)(=O)NNC(=O)COc2cccc(C)c2)cc1	n	n	6.3µM	n	50µM	n
O=C(O)CSc1ncn[nH]1	n	n	n[12.7 µM]	n	n	x
Cc1c(Cl)cccc1Nc1ccccc1C(=O)O	n	n	44.7µM!	n	n	n
O=C(NC1CCCC1)c1ccc(CSc2nc3ccncc3n2Cc2ccc(F)cc2)cc1	n	n	45µM!	n	n	n
CCN(c1ccccc1)S(=O)(=O)c1ccc(C(=O)N(CCN(C)C)c2nc3c(F)cc(F)cc3s2)cc1	x	n	45µM	x	x	x
CCn1c(=NC(=O)c2ccc(S(=O)(=O)N3CCCC3)cc2)sc2cc(Br)ccc21	n	n	n	x	n	x
COc1ccccc1-c1nc(S(=O)(=O)c2ccccc2)c(N2CCCCC2)o1	u	n	25µM	n	79µM	x
CCn1c(-c2cc(Br)ccc2O)n[nH]c1=S	n	x	x	x	13µM	x
COc1cc(/C=N/n2nnnc2N)cc(Cl)c1OC	n	x	x	n	n	x
Cn1nccc1C(=O)Nc1ccc2c(c1)OCCO2	n	n	n	n	n	n
Cn1c2cc(B(O)O)sc2c2cnn(Cc3c(F)cccc3Cl)c(=O)c21	x	n	n[12.7 µM]	x	x	n
COCCCNCC(=O)Nc1ccc(OC(F)(F)F)cc1	n	u	8.9µM	n	2.8µM	n
COC(=O)c1cc2oc(C)cc2n1Cc1ccc(Cl)cc1	n	u	n	x	n	x
Cc1[nH]c(N=Nc2ccccc2)nc1N=Nc1ccccc1	u	6.3µM	7.9µM	n	7.9µM	u

Source: PubChem BioAssay
